# Screens (PubChem BioAssay)
# D1 agonist = human D1 receptor agonism. activation, % at 2 µM. HEK293 T-REx D1 cells, calcium flux, agonist mode. P21728. AID 504660. hit rate 1% among 360,000; note: 0% is about no effect
#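 Agonism was scored from calcium flux recorded over 180 s (1 read/s) after pintool compound addition, following a 10-cycle baseline. Cells were inducible force-coupled HEK293 TREx D1, plated overnight at 30 C and loaded with no-wash calcium dye.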
# D1 antag = antagonists of human D1 dopamine receptor. HEK293 TREx D1 cells, calcium flux, dopamine EC80; stronger effect = lower value. hit rate 3.2% among 360,000. P21728. activity change, negative = inhibition, % at 10 µM; in the data active = activity change below about -30%; note: % is set by controls: 0 for no effect and ±100 for the full control effect
#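 Using tetracycline-induced force-coupled D1 Hek293 cells and a calcium dye, signals were followed for 180 s after compound, then for 180 s after EC80 dopamine, to detect inhibitors.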
# TRHR agonist = agonists of human TRH receptor. TRHR cells, calcium flux fluo-8, FDSS agonist mode. activation, % at 2 µM. hit rate 0.18% among 360,000; note: 0% is about no effect
# Target sequence (P34981 whole entry, looked up): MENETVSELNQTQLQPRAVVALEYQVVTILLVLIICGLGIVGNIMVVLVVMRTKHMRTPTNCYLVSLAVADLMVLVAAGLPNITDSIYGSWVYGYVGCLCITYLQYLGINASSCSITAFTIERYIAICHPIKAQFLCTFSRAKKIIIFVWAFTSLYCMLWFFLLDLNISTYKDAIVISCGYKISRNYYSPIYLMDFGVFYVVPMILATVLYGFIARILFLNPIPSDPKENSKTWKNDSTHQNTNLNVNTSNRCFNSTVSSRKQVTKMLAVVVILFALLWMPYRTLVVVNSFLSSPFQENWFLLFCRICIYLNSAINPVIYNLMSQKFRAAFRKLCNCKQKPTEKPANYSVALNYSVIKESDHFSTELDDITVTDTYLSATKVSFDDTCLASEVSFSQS
#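 Steps: seed TRHR cells overnight; add fluo-8 no-wash Ca dye, RT 30 min–1.5 h; record 10 s baseline; pin-transfer compounds; monitor fluorescence 1 cycle/s for the agonist window. Calcium increases flag candidate agonists.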
# TRHR PAM = TRH receptor (human) allosteric enhancement; TRHR cells, fluo-8 calcium fluorescence, EC20 TRH enhancement; enhancement, % at 2 µM; hit rate 0.66% among 360,000; AID 493056; in the data active = enhancement above about 30%; note: 0% is about no effect
#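 Enhancer read-out: after compound pinning and an initial kinetic agonist-mode read, an EC20 of TRH (10 nM final) was injected and fluo-8 calcium signal (Ex 480/Em 530) followed at 1 s/cycle for 100 cycles in TRHR-expressing cells.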
# D1 potentiator = human D1 dopamine receptor positive modulation; P21728; hit rate 0.036% among 360,000; AID 504651; potentiation, % at 10 µM; HEK293 TREx D1 cells, calcium flux, dopamine EC20 potentiation; in the data active = potentiation above about 30%; note: 0% is about no effect
# * marks the source's active call; other numbers are inactive results; . = no result given. Shown are actives, neighbours in structure and some others; about 4.7% of the full set was active somewhere. Cut-off read from the data, not from the text of the source, unless noted: active = activation above about 30%; inactive = the rest.
SMILES,D1 agonist,D1 antag,TRHR agonist,TRHR PAM,D1 potentiator
CCc1ccccc1NC(=O)CN1C(=O)c2cccnc2Oc2ccc(Cl)cc21,1,-36*,-1,-4,-3
O=C1OC2(CCCCC2)CC2=C1C1O[C@](CCCCN3C(=O)c4ccccc4C3=O)(Cc3ccccc31)O2,3,-9,1,5,-3
COc1cccc(CNS(=O)(=O)c2ccc(N3CCCCS3(=O)=O)cc2)c1,16,-22,0,-6,0
Cc1ccc(NC(=O)CSCC(=O)Nc2ccccc2N2CCCC2)cc1,0,4,-1,1,2
COc1ccc(CN2CC34C=CC(O3)C(C(=O)O)C4C2=O)cc1 (stereo not drawn),1,-58*,0,2,.
Cc1nn(-c2ccccc2)c2c1N(CCCC(=O)NCc1ccc(Cl)cc1)C(=O)CS2,1,-48*,0,2,-4
O=C(CCc1nc(-c2cccs2)no1)Nc1cccc([N+](=O)[O-])c1,15,-34*,0,4,-2
COc1ccc(C2=Nc3ccc(OC(F)(F)F)cc3NC(c3cccnc3)=N2)cc1,-1,3,-3,-1,-1
COc1ccccc1N1CCN(C(=O)c2ccco2)CC1,2,0,1,31*,-5
O=C(CSc1ncnc2c1cnn2CCO)Nc1cccc(C(F)(F)F)c1,26,7,0,31*,-6
CCCCCCN1C=CC=C/C1=C/C=C(C#N)C#N,132*,6,25,-6,3
Cn1c(=O)c2c(nc(NCc3ccccc3)n2Cc2ccccc2Cl)n(C)c1=O,-2,-30*,0,12,-7
O=C(NCCc1ccc2c(c1)OCCO2)c1cccc(S(=O)(=O)N2CCCC2)c1,0,6,0,-9,-1
COCCC(=O)N1CCC(Oc2ccc(C(=O)N3CCCC(OC)C3)cc2)CC1 (stereo not drawn),2,-35*,0,-1,-5
O=S(=O)(c1ccc(Oc2ccc(Br)cc2)cc1)N1CCOCC1,15,-32*,1,-6,-6
COC(=O)c1ccc2c(c1)C(=O)/C(=C/c1ccc(O)cc1)O2,88*,2,31*,-6,-4
O=C(NCC1CCCO1)c1cccc(Oc2ccccc2)c1 (stereo not drawn),1,-3,3,-6,-1
CCOc1ccc(C2/C(=C(\O)c3ccc4c(c3)OCCO4)C(=O)C(=O)N2Cc2cccnc2)cc1OCC (stereo not drawn),2,-13,1,-1,-4
CCc1ccc(-c2nc(CN3CCC(C(=O)N4CCN(c5ccccc5)CC4)CC3)c(C)o2)cc1,43*,-35*,0,14,-6
CC(C(=O)N1CCOCC1)c1ccccc1 (stereo not drawn),0,-22,0,0,1
O=C(Nc1nc2ccc(F)cc2s1)C1CC(=O)N(c2ccc3c(c2)OCCO3)C1 (stereo not drawn),8,-16,0,-5,-6
CCC(NC(=O)Nc1nnc(C(F)(F)F)s1)(C(F)(F)F)C(F)(F)F,31*,-58*,12,-3,-11
Cc1ccc(NC(=O)CN2C(=O)c3ccccc3Sc3ccc(C(=O)N4CCCC4)cc32)cc1,0,10,-1,22,7
O=C(COC(=O)C12CC3CC(CC(Cl)(C3)C1)C2)NCc1ccco1,-1,3,-1,2,5
Cc1nn(-c2ccccc2)c2sc(C(=O)N3CCc4ccccc4C3)cc12,12,5,0,32*,6
SMILES,D1 agonist,D1 antag,TRHR agonist,TRHR PAM,D1 potentiator
COc1ccc(C(=O)Nc2ccc(C(=O)OCc3cc(=O)n4nc(C5CC5)sc4n3)cc2)cc1,0,-7,1,0,0
NS(=O)(=O)c1ccc(CCNCc2ccccc2OCc2ccc(Cl)cc2)cc1,53*,-48*,2,-6,-8
CCCC(=O)NC(c1ccc(OC)cc1)c1c(O)ccc2ccccc12 (stereo not drawn),3,5,0,4,-4
O=C(CNC(=O)C1CCCCCC1)OC(C(=O)Nc1cc(C(F)(F)F)ccc1Cl)c1ccccc1 (stereo not drawn),7,12,-1,1,4
CC(C)(C)OC(=O)CC(=O)NNC(=O)c1nc2ccccc2[nH]1,0,-16,-1,4,3
CN1CCc2ccccc2Cc2[nH]c3ccccc3c2CC1,-1,-107*,0,1,-7
O=C(NCc1ccc2c(c1)OCO2)C1CC(=O)N(CCc2ccc(F)cc2)C1 (stereo not drawn),0,2,-1,-5,-5
CCN(CC)C(=O)c1c(NC(=O)c2ccccc2F)sc2c1CCC(C(C)(C)C)C2 (stereo not drawn),0,20,-1,7,1
